A short description of test [1]: inhibitors of TNFa-induced NFkB p65 translocation, primary screen, imaging, HUVEC, MLSMR starter and 10KST1 sets (AID 438;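 active = inhibition above 20% together with a positive visual image hit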;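 note: compound added about 3h40 before a 20 min TNFalpha stimulation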;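 for inhibition: signal is the nuclear over cytoplasmic p65 intensity ratio per well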). To be noted: HUVEC TNFa-induced p65 nuclear translocation; cell count: measured here: nuclei count (cytotoxicity indicator), at 2.08 µM; inhibition: at 2 µM, stronger effect = higher value, 0% TNFa-plus-vehicle, 100% no-TNFa wells.
The nature of test [2]: reduction of polyQ htt aggregates in cells – imaging, exon1htt(103Q)mCFP cells, high-content imaging, primary screen (AID 483;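 active = visual image review flags a hit and inhibition of aggregation exceeds 20%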;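 note: compound exposure lasted 3 days before fixation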;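 for nuclei count: percent of the per-plate median nuclei count of sample wells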). The settings on record: exon1htt(103Q)mCFP cell line, aggregate imaging, at 2 µM; inhibition of aggregation: stronger effect = higher value; nuclei count: measured here: cell count, toxicity.
The nature of test [3]: endothelial E-selectin expression blockers – imaging, HUVEC, immunofluorescence, MLSMR starter and 10KST1 sets, primary screen (AID 487;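 active = visually confirmed hit in the image check and inhibition above 20%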;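 for inhibition: signal is fraction of cell area covered by stained E-selectin grains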;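 for nuclei count: 100% = median nuclei count of all wells on the same plate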). To be noted: HUVEC TNFalpha-induced E-selectin immunofluorescence imaging, at 2 µM; inhibition: stronger effect = higher value; nuclei count: measured here: cell number, toxicity.
Test [4] has as its target Voltage-gated potassium channel subunit beta-2 (Rattus norvegicus) (UniProt P62483). Nature of the test: inhibitors of rat Kvbeta2 reductase activity – biochemical, NADPH fluorescence, primary screen (AID 622;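 active = fluorescence slope higher than the sample average by over 3 SD, cut at about -0.22 in these data, passing the limit was not always enough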;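 note: slope of raw intensity against log time taken from 70 to 1610 s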). To be noted: recombinant KvBeta, 4-cyanobenzaldehyde reduction, at 10 µM, stronger effect = higher value.
The target is the same in test [5]. Nature of the test: enhancers of rat Kvbeta2 NADPH turnover – biochemical, NADPH fluorescence, primary screen (AID 623;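 active = NADPH fluorescence slope more negative than the mean of all samples by about 3 SD, 99.7% confidence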;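 note: fluorescence intensity change per second fitted from 20 to 320 s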). The settings on record: Recombinant KvBeta, NADPH fluorescence decrease slope, 10 min; at 10 µM; stronger effect = lower value.
Test [6] concerns the target Alpha-2C adrenergic receptor (Homo sapiens) (UniProt P18825). Nature of the test: compounds altering alpha2C-coupled GIRK flux – cell-based, HEK293 alpha2C/GIRK1/2, thallium flux, primary screen (AID 624).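 Note: slope of fluorescence ratio to pre-addition baseline per second over 15 to 24 s.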 The settings on record: thallium flux BTC fluorescence, at 10 µM, actives lie on both sides.
Test [7] can be described thus: blockers of RIG-like receptor reporter activation – cell-based, Sendai virus stimulus, luciferase, 10K MLSCN set, TLR/RLR signaling modifier project, primary screen (AID 602276;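 active = inhibition at or above 50% at 10 µM; inactive = inhibition below 50%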;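 note: firefly luciferase from ISG56 promoter only with Renilla not read in this screen; 0% = Sendai virus plus DMSO and 100% = medium plus DMSO without virus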). The settings on record: HEK293 RL24 IRF3 luciferase reporter, at 10 µM, stronger effect = higher value. (In general: Reporter assays use an easily measured gene product as a stand-in for the process of interest.)

Test [8] in a line: TLR3 IRF3 reporter activation blockers – cell-based, poly I:C stimulus, luciferase, 10K MLSCN set, primary screen (AID 602277;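 active = inhibition of the reporter signal at or above 50%; inactive = inhibition below 50%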). To be noted: HEK293-TLR3 RL24 IRF3 luciferase reporter, at 10 µM, stronger effect = higher value.

Active and inactive are the calls of the source.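 Rule for the calls, unless noted: active = fluorescence slope after compound addition differing from the mean of all screened samples at 99.7% confidence, in either direction; inactive = the rest.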

Voltage-gated potassium channel subunit beta-2 (Rattus norvegicus), sequence (P62483 whole entry, looked up): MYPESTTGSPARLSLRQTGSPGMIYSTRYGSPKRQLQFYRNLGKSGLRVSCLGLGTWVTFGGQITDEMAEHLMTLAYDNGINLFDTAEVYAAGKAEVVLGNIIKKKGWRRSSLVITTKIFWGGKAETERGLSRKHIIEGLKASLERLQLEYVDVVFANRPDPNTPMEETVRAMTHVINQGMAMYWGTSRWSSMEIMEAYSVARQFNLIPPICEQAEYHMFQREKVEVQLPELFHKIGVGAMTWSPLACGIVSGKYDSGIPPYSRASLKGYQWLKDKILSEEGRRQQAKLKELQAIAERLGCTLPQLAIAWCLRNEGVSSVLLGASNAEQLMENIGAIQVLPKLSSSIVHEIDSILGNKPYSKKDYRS
Alpha-2C adrenergic receptor (Homo sapiens), sequence (P18825 whole entry, looked up): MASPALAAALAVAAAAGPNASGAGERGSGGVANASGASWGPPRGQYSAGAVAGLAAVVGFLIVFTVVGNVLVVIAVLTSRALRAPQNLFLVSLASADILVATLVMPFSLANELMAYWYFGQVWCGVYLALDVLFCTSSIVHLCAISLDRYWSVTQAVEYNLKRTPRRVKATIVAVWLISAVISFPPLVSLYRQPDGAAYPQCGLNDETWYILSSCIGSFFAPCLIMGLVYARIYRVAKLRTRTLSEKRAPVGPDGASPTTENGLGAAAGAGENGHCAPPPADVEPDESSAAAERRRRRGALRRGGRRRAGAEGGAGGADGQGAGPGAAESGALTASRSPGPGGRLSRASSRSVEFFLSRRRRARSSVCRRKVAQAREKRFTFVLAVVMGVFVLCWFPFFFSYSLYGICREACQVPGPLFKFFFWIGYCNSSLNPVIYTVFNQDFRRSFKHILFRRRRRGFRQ

In general, inhibition refers to the change of the read-out against control, counted positive when it falls. On to `Cc1cc(NS(=O)(=O)c2ccc(Nc3nc(-c4sc(N)nc4C)cs3)cc2)no1`, for which the cell count in test [1] was 333. Moreover, the inhibition was 5.5% (inactive) in test [1], -11.3% (inactive) in test [3], 6.21% (inactive) in test [7] and 25.1% (inactive) in test [8]. Besides, the inhibition of aggregation in test [2] was -10.4% (inactive). Further, the nuclei count in test [2] is 117%; in test [3], 103%. The fluorescence slope in test [4] was -0.412 (inactive). Moreover, the NADPH fluorescence slope in test [5] is -7.5e-05 (inactive). For the same compound, the slope in test [6] was 0.00495 (inactive).

For `CCSc1nnc(NC(=O)c2csc(C)c2)s1`, the cell count in test [1] came to 366. For the same compound, the inhibition was 4.2% (inactive) in test [1], -18.6% (inactive) in test [3], -36.6% (inactive) in test [7] and -89.7% (inactive) in test [8]. Moreover, the inhibition of aggregation in test [2] was 12.8% (inactive). Moreover, the figures for the nuclei count in test [2] and in test [3] were 101% and 104%, respectively. The fluorescence slope in test [4] is -0.592 (inactive). In addition, the NADPH fluorescence slope in test [5] was -1.3e-05 (inactive). The slope in test [6] was 0.00352 (inactive).

In the case of `Cc1cc2nc(-c3ccco3)cc(C(F)(F)F)n2n1`, the cell count in test [1] was 903. The inhibition in test [1] was 3.5% (inactive); in test [3], -56.6% (inactive); in test [7], 10.1% (inactive); in test [8] it was 18.3% (inactive). The inhibition of aggregation in test [2] is -18.7% (inactive). Further, the nuclei count in test [2] worked out at 104%; in test [3] it was 121%. Besides, the fluorescence slope in test [4] is -0.578 (inactive). Moreover, in test [5], the NADPH fluorescence slope is -1.8e-05 (inactive). Besides, the slope in test [6] is 0.00736 (inactive).

As to `CCCn1cnc2c(cnn2-c2ccc(F)cc2)c1=O`, in test [1], the cell count came out at 451. The inhibition in test [1] is 5.5% (inactive); in test [3] it was -41.5% (inactive); in test [7] it was -35.2% (inactive); in test [8] it was -147% (inactive). Besides, the inhibition of aggregation in test [2] was 11.2% (inactive). In addition, the nuclei count amounted to 85.6% in test [2] and 124% in test [3]. For the same compound, in test [4], the fluorescence slope is -0.536 (inactive). For the same compound, the NADPH fluorescence slope in test [5] is 1.4e-05 (inactive). The slope in test [6] is 0.00574 (inactive).

With `O=C(O)c1c(Cl)c(Cl)c(Cl)c(Cl)c1C(=O)N1CCOCC1`, the cell count in test [1] amounted to 530. Further, the inhibition in test [1] is -10.7% (inactive); in test [3], 12.7% (inactive); in test [7], 7.47% (inactive); in test [8] it was 5.92% (inactive). Moreover, in test [2], the inhibition of aggregation was -17.6% (inactive). For the same compound, the nuclei count in test [2] and in test [3] was 112% in each case. Also, in test [4], the fluorescence slope was -0.618 (inactive). The NADPH fluorescence slope in test [5] was -3.3e-05 (inactive). For the same compound, the slope in test [6] is 0.00588 (inactive).

Take `COc1cccc(-c2nc(CS(=O)CC(=O)NCCCOC(C)C)c(C)o2)c1` (centres undefined): in test [1], the cell count came to 193. The inhibition was -13% (inactive) in test [1], -27.1% (inactive) in test [3], 11.4% (inactive) in test [7] and 7.08% (inactive) in test [8]. The inhibition of aggregation in test [2] is 5.9% (inactive). Moreover, the nuclei count in test [2] was determined as 119%; in test [3] it was 95.8%. Also, in test [4], the fluorescence slope is -0.486 (inactive). The NADPH fluorescence slope in test [5] is -9.9e-06 (inactive). In addition, the slope in test [6] was 0.00479 (inactive).

`COC(=O)c1ccccc1S(=O)(=O)NC(=O)c1ccccc1`: the cell count in test [1] turned out to be 368. Besides, the inhibition in test [1] was -2.8% (inactive); in test [3], -26% (inactive); in test [7] it was 13.5% (inactive); in test [8] it was 24.3% (inactive). Also, in test [2], the inhibition of aggregation is -12.4% (inactive). Also, the nuclei count in test [2] came to 96.8%; in test [3] it was 114%. Moreover, the fluorescence slope in test [4] is -0.593 (inactive). The NADPH fluorescence slope in test [5] was -3.3e-08 (inactive). Further, the slope in test [6] is 0.00588 (inactive).

As to `CCOC(=O)N1CCC2(O)CCCCC2C1c1ccc(F)cc1` (centres undefined), the cell count in test [1] came to 450. In addition, the inhibition in test [1] is -1.7% (inactive); in test [3], -73.3% (inactive); in test [7] it was 14.6% (inactive); in test [8], 22.6% (inactive). Further, the inhibition of aggregation in test [2] was -11.2% (inactive). The results for the nuclei count in test [2] and in test [3] were 108% and 109%, respectively. For the same compound, the fluorescence slope in test [4] was -0.439 (inactive). In test [5], the NADPH fluorescence slope is 1.9e-05 (inactive). Besides, the slope in test [6] was 0.00629 (inactive).

On to `CCOc1ccc(-c2nc(C#N)c(NCc3ccc4c(c3)OCO4)o2)cc1`, for which the cell count in test [1] stood at 801. For the same compound, the inhibition in test [1] was 1.8% (inactive); in test [3], -56.3% (inactive); in test [7], -4.94% (inactive); in test [8] it was -18.3% (inactive). For the same compound, in test [2], the inhibition of aggregation was -13.1% (inactive). For the same compound, the figures for the nuclei count in test [2] and in test [3] were 93.8% and 120%, respectively. Further, the fluorescence slope in test [4] was -0.581 (inactive). Besides, the NADPH fluorescence slope in test [5] was -4.4e-05 (inactive). In test [6], the slope was 0.00619 (inactive).

On to `Cc1cc(C)c(NC(=O)C2CSCCS2)c(C)c1` (centres undefined), for which the cell count in test [1] worked out at 484. The inhibition is 4.7% (inactive) in test [1], -55.7% (inactive) in test [3], -3.4% (inactive) in test [7] and -35.7% (inactive) in test [8]. Besides, the inhibition of aggregation in test [2] is 23.2% (inactive). Also, the values for the nuclei count in test [2] and in test [3] were 96% and 111%, respectively. Besides, in test [4], the fluorescence slope is -0.392 (inactive). Moreover, the NADPH fluorescence slope in test [5] is -6.2e-05 (inactive). The slope in test [6] is 0.00428 (inactive).

As for `CCCCNC(=O)C(C#N)c1nc2ccccc2nc1N1CCCC1` (centres undefined), the cell count in test [1] turned out to be 289. The inhibition was -6.5% (inactive) in test [1], 9% (inactive) in test [3], 16.3% (inactive) in test [7] and 14% (inactive) in test [8]. For the same compound, the inhibition of aggregation in test [2] was 22.5% (inactive). Besides, the nuclei count came to 78.4% in test [2] and 52.3% in test [3]. For the same compound, the fluorescence slope in test [4] is -0.235 (inactive). Also, the NADPH fluorescence slope in test [5] was -1.3e-05 (inactive). Moreover, the slope in test [6] was 0.00359 (inactive).

On to `O=C(Nc1nccs1)c1ccc(COc2ccccc2Br)o1`, for which, in test [1], the cell count was 694. Besides, the inhibition in test [1] was -14.6% (inactive); in test [3] it was -85.8% (inactive); in test [7], 21.2% (inactive); in test [8], -63.2% (inactive). Also, the inhibition of aggregation in test [2] was -27.8% (inactive). Besides, the nuclei count is 111% in test [2] and 118% in test [3]. The fluorescence slope in test [4] was -0.487 (inactive). The NADPH fluorescence slope in test [5] was -5.4e-05 (inactive). Besides, the slope in test [6] was 0.00542 (inactive).

As for `CCCC(=O)Nc1ccc2oc(-c3cccnc3)nc2c1`, the cell count in test [1] stood at 330. For the same compound, the inhibition in test [1] was -1.1% (inactive); in test [3], -1.9% (inactive); in test [7], -23.4% (inactive); in test [8], -96.1% (inactive). The inhibition of aggregation in test [2] is 18.2% (inactive). Also, the nuclei count in test [2] was determined as 82.7%; in test [3], 62.2%. For the same compound, the fluorescence slope in test [4] was -0.332 (inactive). The NADPH fluorescence slope in test [5] is -1.1e-05 (inactive). The slope in test [6] is 0.00331 (inactive).

For the compound `Cc1ccc2c(Cl)cc(Cl)c(OCc3c(C)noc3C)c2n1`, the cell count in test [1] came out at 731. For the same compound, the inhibition was -1.2% (inactive) in test [1], -164% (inactive) in test [3], -17% (inactive) in test [7] and -0.677% (inactive) in test [8]. Besides, the inhibition of aggregation in test [2] is -13.6% (inactive). Further, the nuclei count in test [2] was found to be 97.3%; in test [3], 142%. The fluorescence slope in test [4] was -0.604 (inactive). Further, in test [5], the NADPH fluorescence slope was 2.6e-05 (inactive). Moreover, in test [6], the slope is 0.00543 (inactive).

The record behind these values is PubChem BioAssay.
